According to the supplement of paper PMC10849652:
About 7,900 targets were measured; listed, in parts, are those with a hit and a random draw of the rest. About 0.6% of all pairs of compound and target were hits. Values without a mark were called inactive.

What was measured:
Assay in all cases: log2 fold change, soluble protein after heating vs DMSO (PISA); higher = thermal stabilisation; K562 cells, 10 uM, 30 min; active = over 0.2 and 3.5 SD of the protein, either way, in both replicates (recomputed)
[1] = compound: COC1=CC=C(C=C1)CN2C=CC3=C2C=C(C=C3)C(=O)NO
How it was run: (§1)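 Values are thermal stability changes relative to control samples and are taken from duplicates. They are stated as log2 fold changes. Before quantification by TMTpro 16plex LC-MS/MS with equalised channel sums, K562 cells at 2×10^6 cells/mL were treated with 10 μM compound for 30 min, heated in aliquots for 3 min across 48°C-58°C, pooled, extracted in PBS with 0.5% NP-40 at 4°C, and centrifuged at 21,000xg for 90 min to give the soluble supernatant.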

[2] = compound: CON(C)C(=O)N1N=C(c2cc(F)ccc2F)S[C@@]1(CCCN)c1ccccc1 [filanesib]
How it was run: as §1

[3] = compound: CO[C@H]1C[C@@H]2CC[C@@H](C)[C@@](O)(O2)C(=O)C(=O)N2CCCC[C@H]2C(=O)O[C@H]([C@H](C)C[C@@H]2CC[C@H](n3cnnn3)[C@H](OC)C2)CC(=O)[C@H](C)/C=C(\C)[C@@H](O)[C@@H](OC)C(=O)[C@H](C)C[C@H](C)/C=C/C=C/C=C/1C [zotarolimus]
How it was run: as §1

[4] = compound: COc1cc(C(=O)O)ccc1NC(=O)[C@@H]1N[C@@H](CC(C)(C)C)[C@](C#N)(c2ccc(Cl)cc2F)[C@H]1c1cccc(Cl)c1F [idasanutlin]
How it was run: as §1

[5] = compound: COc1cc(Nc2ncc3c(n2)-c2ccc(Cl)cc2C(c2c(F)cccc2OC)=NC3)ccc1C(=O)O [alisertib]
How it was run: as §1

[6] = compound: COc1cc2nc(-c3cc(F)ccc3O)nc(N[C@@H]3CNC[C@H]3C(C)(C)O)c2cc1OC
How it was run: as §1

[7] = compound: COc1cc2ncnc(Nc3ccc(F)c(Cl)c3)c2cc1OCCCN1CCOCC1 [gefitinib]
How it was run: as §1

[8] = compound: COc1cccc2cc(-c3nc([C@H]4CC[C@H](C(=O)O)CC4)n4ncnc(N)c34)[nH]c12
How it was run: as §1

[9] = compound: CS(=O)(=O)CCNCc1ccc(-c2ccc3ncnc(Nc4ccc(OCc5cccc(F)c5)c(Cl)c4)c3c2)o1 [lapatinib]
How it was run: as §1

[10] = compound: CS(=O)(=O)N1CCN(Cc2cc3nc(-c4cccc5[nH]ncc45)nc(N4CCOCC4)c3s2)CC1 [pictilisib]
How it was run: as §1

[11] = compound: CS(=O)(=O)c1ccc(-c2cnc(N)c(C(=O)Nc3ccccc3)n2)cc1
How it was run: as §1

[12] = compound: C[C@@H](Oc1cc(-c2cnn(C3CCNCC3)c2)cnc1N)c1c(Cl)ccc(F)c1Cl [crizotinib]
How it was run: as §1

[13] = compound: C[C@@H]1COCCN1C2=NC(=NC(=C2)C3(CC3)S(=O)(=O)C)C4=C5C=CNC5=CC=C4
How it was run: as §1

[14] = compound: C[C@H](C1=CC=C(C=C1)C(=O)NC2=C3C=CNC3=NC=C2)N
How it was run: as §1

[15] = compound: C[C@H](Nc1ncnc2nc[nH]c12)c1cc2cccc(Cl)c2c(=O)n1-c1ccccc1 [duvelisib]
How it was run: as §1

[16] = compound: Cc1cc(Nc2cc(CN3CCOCC3)c3nc(C)c(Cc4ccc(Cl)cc4F)n3n2)n[nH]1 [gandotinib]
How it was run: as §1

[17] = compound: Cc1cc(Nc2cc(N3CCN(C)CC3)nc(Sc3ccc(NC(=O)C4CC4)cc3)n2)n[nH]1 [tozasertib]
How it was run: as §1

[18] = compound: Cc1cc(SCc2sc(-c3ccc(C(F)(F)F)cc3)nc2C)ccc1OCC(=O)O
How it was run: as §1

[19] = compound: Cc1ccc(-n2nc(C(C)(C)C)cc2NC(=O)Nc2ccc(OCCN3CCOCC3)c3ccccc23)cc1 [doramapimod]
How it was run: as §1

[20] = compound: Cc1ccc(C(=O)N(CCCN)[C@@H](c2nc3cc(Cl)ccc3c(=O)n2Cc2ccccc2)C(C)C)cc1 [ispinesib]
How it was run: as §1

Sequence of UniProt Q5JWF2 (Q5JWF2 whole entry, looked up): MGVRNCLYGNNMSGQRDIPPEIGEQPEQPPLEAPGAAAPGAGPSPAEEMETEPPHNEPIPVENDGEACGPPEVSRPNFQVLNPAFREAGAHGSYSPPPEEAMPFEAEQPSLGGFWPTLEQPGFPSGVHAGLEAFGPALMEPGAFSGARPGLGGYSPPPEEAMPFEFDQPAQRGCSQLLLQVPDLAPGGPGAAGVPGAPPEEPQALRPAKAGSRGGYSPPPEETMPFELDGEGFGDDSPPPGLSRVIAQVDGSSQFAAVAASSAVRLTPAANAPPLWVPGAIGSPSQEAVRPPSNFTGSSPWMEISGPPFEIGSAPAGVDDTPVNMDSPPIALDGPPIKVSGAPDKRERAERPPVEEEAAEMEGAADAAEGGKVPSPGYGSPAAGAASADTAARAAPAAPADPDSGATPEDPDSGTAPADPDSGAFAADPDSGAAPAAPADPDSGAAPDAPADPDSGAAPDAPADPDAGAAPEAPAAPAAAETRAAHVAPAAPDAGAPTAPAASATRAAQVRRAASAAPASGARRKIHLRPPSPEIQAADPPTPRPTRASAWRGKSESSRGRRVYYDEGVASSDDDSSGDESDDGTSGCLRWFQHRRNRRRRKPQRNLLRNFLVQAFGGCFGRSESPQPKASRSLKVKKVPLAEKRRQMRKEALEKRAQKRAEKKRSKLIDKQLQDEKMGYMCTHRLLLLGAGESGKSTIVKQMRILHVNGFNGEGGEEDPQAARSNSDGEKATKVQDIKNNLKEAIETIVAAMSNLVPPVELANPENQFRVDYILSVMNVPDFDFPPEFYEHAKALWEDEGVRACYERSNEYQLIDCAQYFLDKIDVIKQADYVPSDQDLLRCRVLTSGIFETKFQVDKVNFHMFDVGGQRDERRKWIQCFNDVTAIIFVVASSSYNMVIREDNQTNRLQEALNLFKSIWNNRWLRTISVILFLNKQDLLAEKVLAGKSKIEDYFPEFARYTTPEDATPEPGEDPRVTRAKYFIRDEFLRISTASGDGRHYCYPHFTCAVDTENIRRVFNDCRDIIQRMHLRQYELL
Sequence of UniProt P04035 (P04035 whole entry, looked up): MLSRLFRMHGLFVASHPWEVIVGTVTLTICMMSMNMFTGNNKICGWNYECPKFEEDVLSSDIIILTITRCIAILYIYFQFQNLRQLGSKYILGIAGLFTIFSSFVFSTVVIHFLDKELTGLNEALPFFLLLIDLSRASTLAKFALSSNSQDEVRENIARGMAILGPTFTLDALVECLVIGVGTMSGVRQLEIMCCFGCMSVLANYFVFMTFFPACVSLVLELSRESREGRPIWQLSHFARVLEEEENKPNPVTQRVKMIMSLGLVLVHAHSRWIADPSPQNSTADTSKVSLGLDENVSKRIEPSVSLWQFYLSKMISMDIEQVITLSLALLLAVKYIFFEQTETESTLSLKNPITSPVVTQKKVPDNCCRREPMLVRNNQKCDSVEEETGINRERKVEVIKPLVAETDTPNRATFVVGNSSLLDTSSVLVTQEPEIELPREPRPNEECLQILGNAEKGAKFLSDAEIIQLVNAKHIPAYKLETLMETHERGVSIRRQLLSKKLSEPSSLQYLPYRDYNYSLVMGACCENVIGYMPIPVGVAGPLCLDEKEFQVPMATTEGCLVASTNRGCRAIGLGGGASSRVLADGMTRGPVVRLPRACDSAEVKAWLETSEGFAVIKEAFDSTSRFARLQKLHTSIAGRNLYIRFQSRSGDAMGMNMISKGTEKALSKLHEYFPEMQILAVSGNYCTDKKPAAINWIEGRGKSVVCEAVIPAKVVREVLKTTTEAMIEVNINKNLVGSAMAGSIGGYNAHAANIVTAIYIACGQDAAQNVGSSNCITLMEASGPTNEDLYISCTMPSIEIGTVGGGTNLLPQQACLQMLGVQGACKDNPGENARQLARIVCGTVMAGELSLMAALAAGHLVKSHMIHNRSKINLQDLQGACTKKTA
Sequence of UniProt P14324 (P14324 whole entry, looked up): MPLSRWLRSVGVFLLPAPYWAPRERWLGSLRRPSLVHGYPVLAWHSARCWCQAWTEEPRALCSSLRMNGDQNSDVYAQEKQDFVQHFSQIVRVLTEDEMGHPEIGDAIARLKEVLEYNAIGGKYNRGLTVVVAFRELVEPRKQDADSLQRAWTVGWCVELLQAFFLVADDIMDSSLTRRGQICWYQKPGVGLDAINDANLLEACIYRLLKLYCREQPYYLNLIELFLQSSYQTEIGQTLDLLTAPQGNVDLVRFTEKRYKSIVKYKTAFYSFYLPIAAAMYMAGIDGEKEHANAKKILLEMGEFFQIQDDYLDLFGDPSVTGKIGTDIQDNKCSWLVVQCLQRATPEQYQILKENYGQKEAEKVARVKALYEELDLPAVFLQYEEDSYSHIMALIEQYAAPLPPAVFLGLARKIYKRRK
Sequence of UniProt P62879 (P62879 whole entry, looked up): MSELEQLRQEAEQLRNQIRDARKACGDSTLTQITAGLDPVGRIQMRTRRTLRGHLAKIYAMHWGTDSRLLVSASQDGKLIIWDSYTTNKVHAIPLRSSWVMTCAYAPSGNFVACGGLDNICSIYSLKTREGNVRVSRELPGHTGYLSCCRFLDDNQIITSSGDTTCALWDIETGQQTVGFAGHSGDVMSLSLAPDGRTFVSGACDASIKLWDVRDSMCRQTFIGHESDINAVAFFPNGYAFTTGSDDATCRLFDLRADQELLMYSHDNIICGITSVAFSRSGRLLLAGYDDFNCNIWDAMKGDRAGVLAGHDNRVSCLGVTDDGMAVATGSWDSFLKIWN
Sequence of UniProt Q8N4A0 (Q8N4A0 whole entry, looked up): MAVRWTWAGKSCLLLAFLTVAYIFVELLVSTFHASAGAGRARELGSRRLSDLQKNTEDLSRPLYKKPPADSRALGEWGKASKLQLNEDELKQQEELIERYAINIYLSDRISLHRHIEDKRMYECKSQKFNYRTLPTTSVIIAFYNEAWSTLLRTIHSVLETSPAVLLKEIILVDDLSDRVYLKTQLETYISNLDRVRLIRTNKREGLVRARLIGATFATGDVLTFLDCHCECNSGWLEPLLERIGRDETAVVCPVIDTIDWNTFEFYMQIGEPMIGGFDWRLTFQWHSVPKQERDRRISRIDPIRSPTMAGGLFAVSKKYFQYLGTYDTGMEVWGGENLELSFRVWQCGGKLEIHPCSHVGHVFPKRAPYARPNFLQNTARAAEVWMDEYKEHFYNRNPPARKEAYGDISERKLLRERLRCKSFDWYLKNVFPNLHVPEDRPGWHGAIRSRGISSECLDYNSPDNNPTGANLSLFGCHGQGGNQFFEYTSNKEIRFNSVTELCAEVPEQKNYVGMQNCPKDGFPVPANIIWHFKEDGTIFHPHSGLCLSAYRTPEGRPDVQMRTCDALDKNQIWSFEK
Sequence of UniProt P55795 (P55795 whole entry, looked up): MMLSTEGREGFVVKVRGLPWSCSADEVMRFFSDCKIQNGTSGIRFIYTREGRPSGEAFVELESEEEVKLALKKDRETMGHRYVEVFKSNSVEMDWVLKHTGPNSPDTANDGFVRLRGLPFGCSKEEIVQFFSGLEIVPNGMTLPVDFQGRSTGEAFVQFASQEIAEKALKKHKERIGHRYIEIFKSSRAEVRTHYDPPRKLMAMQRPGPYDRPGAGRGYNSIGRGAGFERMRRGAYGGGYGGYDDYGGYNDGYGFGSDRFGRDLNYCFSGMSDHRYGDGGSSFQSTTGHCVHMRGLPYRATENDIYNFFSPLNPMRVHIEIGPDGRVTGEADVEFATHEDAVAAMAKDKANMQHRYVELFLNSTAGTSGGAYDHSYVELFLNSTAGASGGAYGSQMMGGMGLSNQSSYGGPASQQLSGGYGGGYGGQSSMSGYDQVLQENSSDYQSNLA
Sequence of UniProt P49356 (P49356 whole entry, looked up): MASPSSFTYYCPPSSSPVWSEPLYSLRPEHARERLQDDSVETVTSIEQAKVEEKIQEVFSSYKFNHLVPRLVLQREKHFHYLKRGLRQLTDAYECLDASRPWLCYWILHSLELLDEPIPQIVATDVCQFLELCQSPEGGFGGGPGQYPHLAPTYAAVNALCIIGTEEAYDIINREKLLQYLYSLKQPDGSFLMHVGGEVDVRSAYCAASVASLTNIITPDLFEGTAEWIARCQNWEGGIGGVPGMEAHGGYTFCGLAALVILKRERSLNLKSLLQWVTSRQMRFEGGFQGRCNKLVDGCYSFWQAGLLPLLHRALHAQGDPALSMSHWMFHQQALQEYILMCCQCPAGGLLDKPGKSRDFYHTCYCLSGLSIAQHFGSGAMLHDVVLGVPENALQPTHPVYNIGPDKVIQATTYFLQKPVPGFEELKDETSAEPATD
Sequence of UniProt P13807 (P13807 whole entry, looked up): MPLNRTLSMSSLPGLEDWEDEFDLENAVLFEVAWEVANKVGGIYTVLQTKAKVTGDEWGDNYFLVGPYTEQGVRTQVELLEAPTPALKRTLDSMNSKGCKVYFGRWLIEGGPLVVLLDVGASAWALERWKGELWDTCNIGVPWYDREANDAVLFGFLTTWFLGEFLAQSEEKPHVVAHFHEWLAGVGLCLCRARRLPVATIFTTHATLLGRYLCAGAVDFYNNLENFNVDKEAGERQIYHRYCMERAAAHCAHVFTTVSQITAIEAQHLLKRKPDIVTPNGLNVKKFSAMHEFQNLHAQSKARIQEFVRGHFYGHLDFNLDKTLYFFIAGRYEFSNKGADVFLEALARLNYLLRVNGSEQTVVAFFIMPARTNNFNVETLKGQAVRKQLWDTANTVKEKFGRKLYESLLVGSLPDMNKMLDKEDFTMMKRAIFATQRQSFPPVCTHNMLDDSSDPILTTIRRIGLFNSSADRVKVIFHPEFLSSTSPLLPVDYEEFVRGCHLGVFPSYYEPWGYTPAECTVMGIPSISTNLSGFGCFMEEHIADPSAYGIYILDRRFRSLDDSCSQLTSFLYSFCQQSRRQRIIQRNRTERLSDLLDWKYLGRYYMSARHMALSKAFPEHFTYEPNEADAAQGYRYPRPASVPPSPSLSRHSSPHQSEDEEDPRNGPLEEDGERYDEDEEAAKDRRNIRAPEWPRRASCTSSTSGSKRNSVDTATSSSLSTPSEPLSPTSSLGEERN
Sequence of UniProt P60520 (P60520 whole entry, looked up): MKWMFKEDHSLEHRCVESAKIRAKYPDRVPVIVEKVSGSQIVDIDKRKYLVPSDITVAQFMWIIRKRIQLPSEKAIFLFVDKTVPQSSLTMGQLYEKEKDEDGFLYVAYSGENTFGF

Row | Target | log2 fold change [1] | log2 fold change [2] | log2 fold change [3] | log2 fold change [4] | log2 fold change [5] | log2 fold change [6] | log2 fold change [7] | log2 fold change [8] | log2 fold change [9] | log2 fold change [10] | log2 fold change [11] | log2 fold change [12] | log2 fold change [13] | log2 fold change [14] | log2 fold change [15] | log2 fold change [16] | log2 fold change [17] | log2 fold change [18] | log2 fold change [19] | log2 fold change [20]
1 | GALNT4 (UniProt Q8N4A0) | -0.029 | 0.066 | -0.017 | -0.099 | -0.015 | 0.011 | 0.025 | 0.025 | -0.028 | 0.172 | 0.047 | -0.068 | 0.156 | 0.017 | 0.09 | -0.153 | -0.028 | 0.036 | 0.013 | 0.04
2 | HMGCR isoform 3 (UniProt P04035) | -0.097 | -0.027 | 0 | 0.188 | -0.146 | 0.166 | 0.01 | -0.045 | -0.066 | -0.13 | -0.259 | 0.071 | -0.234 | -0.004 | 0.003 | 0.092 | -0.088 | -0.065 | 0.025 | 0.111
3 | GABARAPL2 (UniProt P60520) | 0.185 | -0.01 | -0.036 | -0.072 | 0.016 | 0.033 | -0.014 | 0 | -0.006 | -0.059 | 0.081 | -0.178 | 0.036 | 0.006 | 0.053 | 0.039 | 0.031 | 0.005 | -0.073 | -0.151
4 | FDPS (UniProt P14324) | 0.048 | -0.246 | 0.019 | -0.063 | 0.066 | 0.118 | -0.047 | 0.009 | -0.018 | -0.076 | 0.07 | -0.768 (active) | 0.073 | 0.117 | 0.059 | -0.091 | -0.193 | 0.222 | 0.004 | -0.493 (active)
5 | H1FX (UniProt Q92522) | -0.116 | 0.112 | 0.049 | 0.161 | -0.147 | 0.033 | -0.044 | -0.24 | 0.133 | -0.134 | -0.175 | 0.091 | -0.524 | 0.432 | -0.143 | 0.13 | 0.029 | 0.021 | 0.188 | -0.016
6 | FNTB (UniProt P49356) | 0.088 | 0.26 | 0.159 | -0.024 | -0.074 | -0.057 | 0.02 | 0.024 | 0.18 | -0.165 | 0.104 | 0.054 | -0.035 | -0.137 | 0.085 | 0.169 | -0.012 | -0.043 | -0.012 | 0.109
7 | GABARAPL1 isoform 2 (UniProt Q9H0R8) | 0.053 | -0.054 | 0.024 | -0.112 | 0.024 | 0.007 | 0.021 | -0.01 | -0.026 | 0.115 | 0.105 | -0.344 (active) | 0.048 | -0.045 | 0.057 | 0.078 | -0.008 | 0.026 | -0.034 | -0.315 (active)
8 | GOLGB1 isoform 2 (UniProt Q14789) | -0.16 | 0.337 (active) | -0.04 | 0.066 | -0.069 | 0.072 | -0.02 | -0.051 | 0.046 | 0.066 | -0.135 | -0.012 | -0.314 (active) | 0.19 | 0.004 | -0.031 | 0.211 | -0.025 | 0.056 | 0.012
9 | GNAS (UniProt Q5JWF2) | -0.048 | 0 | -0.03 | -0.048 | -0.09 | 0.052 | 0.108 | -0.077 | 0.02 | 0.051 | 0.049 | 0.047 | 0.039 | -0.031 | 0.07 | -0.034 | -0.026 | 0.003 | 0.007 | -0.141
10 | GNB2 (UniProt P62879) | -0.051 | 0.034 | -0.006 | -0.058 | -0.068 | 0.089 | 0.085 | -0.071 | 0 | 0.13 | 0.084 | 0.134 | 0.024 | -0.13 | 0.046 | -0.095 | 0.017 | 0 | 0.009 | 0.062
11 | FECH isoform 2 (UniProt P22830) | 0.159 | -0.188 | 0.082 | -0.127 | -0.185 | 0.363 | 0.153 | 0.062 | 0.269 | 0.396 | 0.527 | 0.021 | 0.161 | -0.12 | 0.263 | 0.178 | 0.162 | 0.029 | 0.071 | -0.37
12 | GALNT11 (UniProt Q8NCW6) | -0.012 | -0.028 | -0.019 | -0.042 | 0 | 0.052 | 0.013 | 0.062 | -0.011 | 0.026 | 0.039 | 0.04 | 0.112 | 0.018 | 0.039 | 0.045 | 0.027 | -0.061 | 0.045 | -0.163
13 | FNTA (UniProt P49354) | 0.162 | 0.069 | 0.019 | -0.062 | -0.074 | -0.01 | 0.056 | 0.044 | 0.04 | -0.005 | 0.073 | 0.069 | 0.077 | -0.005 | 0.014 | 0.057 | -0.017 | -0.014 | -0.043 | 0.06
14 | HIST2H2BF isoform 2 (UniProt Q5QNW6) | 0.062 | 0.248 | -0.163 | 0.437 | 0.081 | -0.112 | 0.053 | -0.314 | 0.047 | -0.137 | -0.049 | -0.095 | -0.279 | 0.38 | -0.051 | -0.018 | 0.119 | -0.064 | 0.253 | -0.178
15 | HNRNPH2 (UniProt P55795) | 0.003 | 0.033 | 0.079 | 0.001 | 0.058 | -0.231 | 0.02 | -0.079 | 0.057 | -0.021 | 0.029 | -0.171 | 0.096 | -0.023 | 0.054 | 0.06 | 0.113 | 0.177 | -0.024 | -0.159
16 | GYS1 (UniProt P13807) | -0.045 | 0.045 | 0.124 | 0.462 | -0.026 | -0.109 | -0.006 | -0.165 | 0.013 | 0.219 | 0.017 | -0.097 | -0.187 | 0.311 | -0.147 | -0.015 | -0.079 | 0.184 | 0.271 | -0.231
